Experimental findings from PubChem BioAssay AID686954 (Sanford-Burnham Center for Chemical Genomics, 2013) are described below.

The campaign covered roughly 30,000 compounds. About 240 (0.8%) were called active.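 Rule for the calls: active = at 10 µM dose, at least 30% inhibition, measured as corrected fluorescence normalized to stimulator and neutral control wells; inactive = the rest.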 The sample as a whole holds a higher share of actives than the screen did.

Sequence of Protein artemis (Homo sapiens) (Q96SD1 whole entry, looked up): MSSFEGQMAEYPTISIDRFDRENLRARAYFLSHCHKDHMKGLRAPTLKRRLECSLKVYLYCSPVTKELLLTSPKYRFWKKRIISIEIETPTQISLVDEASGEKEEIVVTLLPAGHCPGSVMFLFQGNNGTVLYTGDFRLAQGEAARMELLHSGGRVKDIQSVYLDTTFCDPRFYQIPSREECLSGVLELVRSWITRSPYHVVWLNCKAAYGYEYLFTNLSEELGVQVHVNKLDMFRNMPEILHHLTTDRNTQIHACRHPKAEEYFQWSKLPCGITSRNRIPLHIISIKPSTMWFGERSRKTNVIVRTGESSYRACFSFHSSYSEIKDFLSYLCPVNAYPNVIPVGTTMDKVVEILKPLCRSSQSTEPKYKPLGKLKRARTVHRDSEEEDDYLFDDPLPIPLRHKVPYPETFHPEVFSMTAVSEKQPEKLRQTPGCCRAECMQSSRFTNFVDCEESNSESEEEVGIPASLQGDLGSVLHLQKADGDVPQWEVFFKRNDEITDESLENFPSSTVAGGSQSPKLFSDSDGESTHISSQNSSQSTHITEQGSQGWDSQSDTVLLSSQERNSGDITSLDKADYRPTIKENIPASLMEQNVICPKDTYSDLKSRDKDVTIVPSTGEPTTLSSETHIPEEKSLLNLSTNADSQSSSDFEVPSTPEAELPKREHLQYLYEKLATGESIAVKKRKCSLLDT

The assay has as its target Protein artemis (Homo sapiens) (UniProt Q96SD1). As to the kind of experiment: Artemis endonuclease inhibitors, primary screen, biochemical, fluorescence intensity, FAM/BHQ-1 hairpin substrate (AID 686954). Conditions: recombinant Artemis, quenched FAM hairpin cleavage fluorescence; at 10 µM; stronger effect = higher value.
The term inhibition denotes the relative decrease from the control value, in per cent. As to `O=C(Nc1ccccc1Cl)O/N=C(/c1ccccc1)c1ccccn1`, the inhibition is 6.79% (inactive).
In the case of `Cc1nn(Cc2ccccc2Cl)c(C)c1NC(=O)Cn1nc([N+](=O)[O-])c(Cl)c1C`, the inhibition is 1.31% (inactive).
Take `COCCNCCOCCOc1cccc(OC)c1`: the inhibition is -0.71% (inactive).
Consider `Cc1ccc(C2NC(=S)NC3=C2N2CCC3CC2)cc1` (centres undefined), for which the inhibition is -3.09% (inactive).
For `CC(C)(CSc1nncn1/N=C/c1ccco1)NS(=O)(=O)c1ccc(Cl)cc1`, the inhibition is -7.17% (inactive).
Turning to `COc1ccc(/C=C2/S/C(=N/N=C3\CC4CCC3(C)C4(C)C)NC2=O)cc1` (centres undefined), the inhibition is 7.63% (inactive).
Turning to `O=C(N/N=C/c1ccc(O)c(O)c1)C1c2ccccc2Oc2ccccc21`, the inhibition is 30.2% (active).
Consider `Cc1ccc(/C=N\n2c(-c3ccccc3)n[nH]c2=S)s1`, for which the inhibition is 4.19% (inactive).
Turning to `CCOC(=O)C1=NNC2(c3ccc(Cl)cc3)C(=O)N(c3cc(C)cc(C)c3)C(=O)C12` (centres undefined), the inhibition was 1.03% (inactive).
The result for `CC(=O)Cc1nsc(NC(=O)c2ccc(COc3ccc(C)cc3)o2)n1` reads -5.26% (inactive); that for `CCOC(=O)c1cc(C#N)c(N2CCCCC2)nc1-c1ccccc1`, 1.24% (inactive); that for `COc1ccc(-n2nnnc2SCc2nc(N)nc(N3CCOCC3)n2)cc1`, -0.42% (inactive).
Take `COc1ccc(CCN2C(=O)C3CC=C(C)CC3C2=O)cc1OC` (centres undefined): the inhibition was -6.71% (inactive).
Turning to `Cc1ccc(NC(=S)NC(=O)c2ccc(-c3ccccc3)cc2)c(C)c1`, the inhibition is 8.05% (inactive).
Consider `Cc1ccc(N2CCN(C3=NC(=O)/C(=C\c4cccs4)S3)CC2)cc1`, for which the inhibition was 30.4% (active).
For the compound `O=S(=O)(c1cccc2nonc12)N1CCN(c2cccc(Cl)c2)CC1`, the inhibition was -9.46% (inactive).
Turning to `CCOC(=O)N1CCN(C(=O)CN(C2CCCCC2)S(C)(=O)=O)CC1`, the inhibition was -1.82% (inactive).
For `C=CCn1c(N)cc(=O)nc1SCC(=O)Nc1cccc2ccccc12`, the inhibition was -2.38% (inactive).
The figure for `CCCc1nc2sc3c(c2c(=O)n1NC(=O)CCCl)CCCC3` is -7.23% (inactive); for `c1ccc(Nc2nc(-c3ccncc3)cs2)nc1` it is -4.36% (inactive); for `CC(=O)N/C(=C/c1ccc(Cl)cc1)C(=O)NCCc1c[nH]c2ccccc12` it is -1.86% (inactive).
On to `O=C(N/N=C/c1ccsc1)c1cc(O)cc(O)c1`, for which the inhibition was 10.2% (inactive).
The figure for `CCN(CC)c1nc(-c2ccccc2)cc(C(F)(F)F)c1C#N` is -3.86% (inactive); for `CCN(CC)CCN1C(=O)C(=O)/C(=C(/O)c2ccccc2)C1c1ccccc1F` (centres undefined) it is 3.66% (inactive); for `CC(C)C(c1nnnn1CCc1ccccc1)N1CCN(C(=O)c2ccco2)CC1` (centres undefined) it is -0.73% (inactive).
On to `Cc1ccc2nc(SC(C)C(=O)NCc3ccco3)[nH]c2c1` (centres undefined), for which the inhibition is 4.88% (inactive).
On to `CNS(=O)(=O)c1cnccc1N1CCN(c2cccc(C)c2)CC1`, for which the inhibition was 2.37% (inactive).
Take `Cc1cccc(-n2cnc(C(=O)Nc3cccnc3)c2)n1`: the inhibition was 9.43% (inactive).
For the compound `CCOc1cccc(C(=O)Nc2cnn(Cc3ccccc3)c2)c1`, the inhibition is 0.76% (inactive).
In the case of `Clc1cccc(-c2nc3nc4ccccc4nc3n2Cc2ccco2)c1`, the inhibition is 27% (inactive).
Consider `CC(C)OC(=O)CN1C(=O)c2ccccc2C1=O`, for which the inhibition is -7.81% (inactive).
Consider `C=CCn1c(SCC(=O)c2c(N)n(C)c(=O)n(C)c2=O)nc2sc(CC)cc2c1=O`, for which the inhibition was 9.01% (inactive).
Regarding `COc1ccc(-c2nn(-c3ccccc3)cc2C(=O)Nc2nc(CC(C)=O)ns2)cc1`, the inhibition is 45.9% (active).
As to `Cc1cc(C)n(-c2nc(SCC(=O)N3CCCC3)c3c4c(sc3n2)CCCC4)n1`, the inhibition was 40.1% (active).
With `COc1ccc(-c2cc(C(=O)n3cnc4ccccc43)c3ccccc3n2)cc1`, the inhibition is 0.93% (inactive).
Consider `CCN(Cc1ccncc1)C(=O)c1cccc(S(=O)(=O)N2CCOCC2)c1`, for which the inhibition is -1.99% (inactive).
The result for `COCCCNCC(=O)Nc1sc(C)c(C)c1C(=O)OC` reads 8.99% (inactive).
Turning to `Cn1c(CO)cnc1SCc1ccccc1`, the inhibition is -0.47% (inactive).
In the case of `Cc1ccc(C(=O)OC2=CC(=O)CC(C)(C)C2)cc1`, the inhibition was -0.31% (inactive).
Take `Cc1c(Cl)c([N+](=O)[O-])nn1Cc1ccc(C(=O)N/N=C\c2cc(Cl)ccc2O)o1`: the inhibition is 31% (active).
As for `Cc1c(NC(=O)c2cc(-c3ccc(Cl)s3)nc3ccccc23)c(=O)n(-c2ccccc2)n1C`, the inhibition was 11.2% (inactive).
As to `CCC1(CC)NC(=O)N(CC(=O)OCC(=O)Nc2ccc(C(F)(F)F)cc2)C1=O`, the inhibition is 8.68% (inactive).
The figure for `COc1ccc(/C(O)=C2/C(=O)C(=O)N(CC3CCCO3)C2c2ccc(OC)c(OC)c2)cc1` (centres undefined) is -5.65% (inactive).
`CC(C)(C)NS(=O)(=O)CC12CCC(CC1=O)C2(C)C` (centres undefined): the inhibition was -3.02% (inactive).
With `O=C(Cn1c(-c2cscn2)nc2ccccc21)Nc1ccc(Cl)cc1`, the inhibition is 6.18% (inactive).
The figure for `CCOc1ccc(-c2c(C)n([O-])c3c([n+]2=O)CCCC3)cc1` is -6.29% (inactive); for `COc1ccccc1NS(=O)(=O)N(C)C` it is 4.92% (inactive); for `Cc1ccc(OCCCC(=O)N2CCOCC2)c(C)c1` it is -3.31% (inactive).
The result for `CCCC(C)n1[nH]c(=O)c2c(C)cc(C)nc21` (centres undefined) reads 0.53% (inactive).
With `CN1/C(=c2/s/c(=C3/C(=O)N(c4ccccc4)NC3=Nc3ccccc3)n(C)c2=O)C(C)(C)c2ccccc21`, the inhibition is 15.8% (inactive).
Turning to `Cc1cc(N=CC2=C(O)CCCC2=O)no1`, the inhibition is -4.13% (inactive).
On to `CCCCOC(=O)Nc1sc2nc(C)cc(C)c2c1-n1cccc1`, for which the inhibition was 6.76% (inactive).
Consider `COc1cccc(-c2cc(C(=O)N/N=C/c3ccc(OC)c(COC(C)=O)c3)c3ccccc3n2)c1`, for which the inhibition was 9.16% (inactive).
`CC(C)(C)Cc1nnc(NC(=O)c2cc(-c3ccccc3)nc3ccccc23)s1`: the inhibition is 13.6% (inactive).
